Data taken from PubChem BioAssay (Tox21).
Values joined by “and” are separate entries in the source; they are usually repeats but may differ in a detail not shown here. Identical values can stand only once. Results filed as inconclusive are left out. Some compounds were tested as several samples or in several runs, with calls that do not always agree. Active and inactive are the calls of the source. The call rests on the fitted dose curve.

Biological target: Acetylcholinesterase (Homo sapiens) (UniProt P22303)
Sequence (P22303 whole entry, looked up): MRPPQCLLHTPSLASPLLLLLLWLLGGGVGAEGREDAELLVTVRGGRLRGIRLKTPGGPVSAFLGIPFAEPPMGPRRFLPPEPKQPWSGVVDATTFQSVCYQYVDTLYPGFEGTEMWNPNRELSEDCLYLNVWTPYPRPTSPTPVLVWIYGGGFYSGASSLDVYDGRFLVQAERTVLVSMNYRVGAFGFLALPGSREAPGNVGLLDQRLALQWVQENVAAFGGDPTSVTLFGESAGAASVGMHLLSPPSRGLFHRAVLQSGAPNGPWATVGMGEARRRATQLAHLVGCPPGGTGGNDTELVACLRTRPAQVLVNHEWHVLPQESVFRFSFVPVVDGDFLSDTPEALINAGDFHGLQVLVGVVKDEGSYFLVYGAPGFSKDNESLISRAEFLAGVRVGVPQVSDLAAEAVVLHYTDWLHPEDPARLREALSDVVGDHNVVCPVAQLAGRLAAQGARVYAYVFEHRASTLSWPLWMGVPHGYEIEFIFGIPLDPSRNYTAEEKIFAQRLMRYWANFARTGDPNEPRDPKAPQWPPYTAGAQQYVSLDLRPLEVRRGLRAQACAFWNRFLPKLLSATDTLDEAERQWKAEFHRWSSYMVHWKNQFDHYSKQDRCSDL
Assay: Acetylcholinesterase (AChE) small molecule antagonists: colormetric cell-based qHTS assay (AID 1347395); further: nearly all actives have a fitted effect of over 30% in size; further: potency means the concentration at half of the fitted maximal effect
Settings: SH-SY5Y cells AChE activity, colorimetric (Ellman); series mostly up to 115 µM; activity, negative = inhibition: at the top concentration
Outline: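 SH-SY5Y cells, plated overnight at 37 C, were exposed to compounds for 30 min at 37 C and 5% CO2. Acetylthiocholine plus DTNB was then added, and thiocholine from endogenous AChE was quantified colorimetrically after 90 min at 37 C.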
On the % scale 0 is the no-effect control and ±100 the full control effect.

Structure (SMILES) | activity, negative = inhibition | Potency
CCC(C)(C)C1CCC(O)CC1 (stereo not given) | -3.15% (inactive) | –
CCOC(=O)NNc1nncc2ccccc12 | – | inactive
CN(C)CCc1c[nH]c2ccc(C[C@H]3COC(=O)N3)cc12 | -1.14% [at 52.9 µM] (inactive) | –
C=CC(=O)OCC(CO)(COC(=O)C=C)COC(=O)C=C | – | inactive
CCN(O)CC | 3.69% (inactive) | –
O=C(O)Cc1ccccc1Nc1c(Cl)cccc1Cl | – | inactive
ClC/C=C\CCl | -2.56% (inactive) | –
COC(=O)Nc1nc2ccc(S(=O)c3ccccc3)cc2[nH]1 (stereo not given) | – | inactive
CC#C[C@]1(O)CC[C@H]2[C@@H]3CCC4=CC(=O)CCC4=C3[C@@H](c3ccc(N(C)C)cc3)C[C@@]21C | – | inactive
Cc1ccc2ccccc2n1 | 0.21% (inactive) | –
CC1OC1C1CCC2(C)OC2C1 (stereo not given) | -2% (inactive) | –
CCN(Cc1cccc(S(=O)(=O)O)c1)c1ccccc1 | 1.02% (inactive) | –
COC1=C(OC)C(=O)C(CCCCCCCCCCO)=C(C)C1=O | -8.08% [at 52.9 µM] (inactive) | –
Cc1cccc(N(C)C(=S)Oc2ccc3ccccc3c2)c1 | – | inactive
Cc1cc(C)c(C(=O)O)c(C)c1 | -4.35% (inactive) | –
CC(C)(O)c1coc(S(=O)(=O)NC(=O)Nc2c3c(cc4c2CCC4)CCC3)c1 | 3.07% (inactive) | –
CCCCCCCCN(C)C | 1.3% (inactive) | –
CC(C)(C)[C@@H](O)[C@@H](Cc1ccc(Cl)cc1)n1cncn1 | – | inactive and 71 µM (active)
COC1CCC=CO1 (stereo not given) | 2.75% (inactive) | –
O=c1cc(-c2ccccc2)oc2ccccc12 | -10.4% (inactive) | –

Structure (SMILES) | activity, negative = inhibition | Potency
O=C1[C@@H]2[C@H]3CC[C@H](C3)[C@@H]2C(=O)N1CCCCN1CCN(c2ncccn2)CC1 | -4.94% [at 52.9 µM] (inactive) | –
C=C(C)C(=O)OCC(CC)(COC(=O)C(=C)C)COC(=O)C(=C)C | – | inactive
CCCCCC1C(=O)CCC1CC(=O)OC (stereo not given) | – | inactive
O=C(O)Cc1ccccc1Oc1ccc(Cl)cc1Cl | 0.969% [at 52.9 µM] (inactive) | –
C=CCCCCCC | 1.02% (inactive) | –
CC(=O)Oc1ccc(C2(c3ccc(OC(C)=O)cc3)Oc3ccccc3NC2=O)cc1 | 0.983% [at 52.9 µM] (inactive) | –
C=C(C)C(=O)OCCCCCCCC(C)C | 3.22% (inactive) | –
CN(C)Cc1cc(C(C)(C)C)c(O)c(C(C)(C)C)c1 | -0.8% (inactive) | –
Cc1c[nH]c(=O)[nH]c1=O | -0.165% (inactive) | –
Clc1sc(Cl)c(Cl)c1Cl | 4.09% (inactive) | –
COc1cc(-c2ccc(=O)[nH]n2)ccc1OC(F)F | -1.45% [at 52.9 µM] (inactive) | –
CCOC(C)OCC | 7.91% (inactive) | –
CCCCCCCCC(CCCCCC)C(=O)O (stereo not given) | 0.485% (inactive) | –
O=C1c2ccccc2CCc2ccccc21 | – | inactive
CCCCCCCCCCCCCCCCBr | 0.0868% [at 23.6 µM] (inactive) | –
CC(=O)O[Si](C)(OC(C)=O)OC(C)=O | 3.38% (inactive) | –
CCc1ccc2c(c1)C(=O)c1ccccc1C2=O | 1.22% (inactive) | –
CC(=O)O[C@H]1C[C@@H]2CC[C@@]1(C)C2(C)C | -1.72% (inactive) | –
C=CC(=O)OCCOC(=O)C=C | -1.41% (inactive) | –
O=C1[C@H](CC[C@H](O)c2ccc(F)cc2)[C@@H](c2ccc(O)cc2)N1c1ccc(F)cc1 | -11% [at 52.9 µM] (inactive) | –

Biological target: Acetylcholinesterase (Homo sapiens) (UniProt P22303)
Assay: Acetylcholinesterase (AChE) small molecule antagonists: enzyme-based qHTS assay (AID 1347397); further: nearly all actives have a fitted effect of over 55% in size
Settings: Potency: AChE enzyme activity inhibition; outcome: AChE enzyme activity inhibition; series mostly up to 115 µM; activity change, negative = inhibition: at the top concentration
Outline: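 Colorimetric DTNB read-out of thiocholine released from acetylthiocholine by recombinant human AChE (50 mU/mL as dispensed). Compounds were preincubated 30 min at RT before substrate/DTNB addition, with a 10 min RT reaction.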

Structure (SMILES) | activity change, negative = inhibition | Potency
CCC(C)(C)C1CCC(O)CC1 (stereo not given) | 1.14% (inactive) | –
CCOC(=O)NNc1nncc2ccccc12 | – | inactive
CN(C)CCc1c[nH]c2ccc(C[C@H]3COC(=O)N3)cc12 | 0% [at 53 µM] (inactive) | –
C=CC(=O)OCC(CO)(COC(=O)C=C)COC(=O)C=C | – | inactive
CCN(O)CC | 1.63% (inactive) | –
O=C(O)Cc1ccccc1Nc1c(Cl)cccc1Cl | – | inactive
ClC/C=C\CCl | -0.282% (inactive) | –
COC(=O)Nc1nc2ccc(S(=O)c3ccccc3)cc2[nH]1 (stereo not given) | – | inactive
CC#C[C@]1(O)CC[C@H]2[C@@H]3CCC4=CC(=O)CCC4=C3[C@@H](c3ccc(N(C)C)cc3)C[C@@]21C | – | inactive
Cc1ccc2ccccc2n1 | 0.808% (inactive) | –
CC1OC1C1CCC2(C)OC2C1 (stereo not given) | 1.15% (inactive) | –
CCN(Cc1cccc(S(=O)(=O)O)c1)c1ccccc1 | 0.855% (inactive) | –
COC1=C(OC)C(=O)C(CCCCCCCCCCO)=C(C)C1=O | 0.552% [at 53 µM] (inactive) | –
Cc1cccc(N(C)C(=S)Oc2ccc3ccccc3c2)c1 | – | inactive
Cc1cc(C)c(C(=O)O)c(C)c1 | -2.34% (inactive) | –
CC(C)(O)c1coc(S(=O)(=O)NC(=O)Nc2c3c(cc4c2CCC4)CCC3)c1 | 0.0149% (inactive) | –
CCCCCCCCN(C)C | 0.546% (inactive) | –
CC(C)(C)[C@@H](O)[C@@H](Cc1ccc(Cl)cc1)n1cncn1 | – | inactive
COC1CCC=CO1 (stereo not given) | 0.401% (inactive) | –
O=c1cc(-c2ccccc2)oc2ccccc12 | – | inactive

Structure (SMILES) | activity change, negative = inhibition | Potency
O=C1[C@@H]2[C@H]3CC[C@H](C3)[C@@H]2C(=O)N1CCCCN1CCN(c2ncccn2)CC1 | 0.415% [at 53 µM] (inactive) | –
C=C(C)C(=O)OCC(CC)(COC(=O)C(=C)C)COC(=O)C(=C)C | – | inactive
CCCCCC1C(=O)CCC1CC(=O)OC (stereo not given) | – | inactive
O=C(O)Cc1ccccc1Oc1ccc(Cl)cc1Cl | 0.63% [at 53 µM] (inactive) | –
C=CCCCCCC | -0.409% (inactive) | –
CC(=O)Oc1ccc(C2(c3ccc(OC(C)=O)cc3)Oc3ccccc3NC2=O)cc1 | -1.65% [at 53 µM] (inactive) | –
C=C(C)C(=O)OCCCCCCCC(C)C | 0.821% (inactive) | –
CN(C)Cc1cc(C(C)(C)C)c(O)c(C(C)(C)C)c1 | 0.785% (inactive) | –
Cc1c[nH]c(=O)[nH]c1=O | 0% (inactive) | –
Clc1sc(Cl)c(Cl)c1Cl | 0.129% (inactive) | –
COc1cc(-c2ccc(=O)[nH]n2)ccc1OC(F)F | 5.57% [at 53 µM] (inactive) | –
CCOC(C)OCC | 2.42% (inactive) | –
CCCCCCCCC(CCCCCC)C(=O)O (stereo not given) | -4.78% (inactive) | –
O=C1c2ccccc2CCc2ccccc21 | – | inactive
CCCCCCCCCCCCCCCCBr | 2.89% [at 23.6 µM] (inactive) | –
CC(=O)O[Si](C)(OC(C)=O)OC(C)=O | 1.23% (inactive) | –
CCc1ccc2c(c1)C(=O)c1ccccc1C2=O | -0.327% (inactive) | –
CC(=O)O[C@H]1C[C@@H]2CC[C@@]1(C)C2(C)C | -0.0028% (inactive) | –
C=CC(=O)OCCOC(=O)C=C | 0.756% (inactive) | –
O=C1[C@H](CC[C@H](O)c2ccc(F)cc2)[C@@H](c2ccc(O)cc2)N1c1ccc(F)cc1 | -4.13% [at 53 µM] (inactive) | –
